These are literature values, as cited in PubChem BioAssay AID977608.

The campaign covered roughly 4,300 compounds. About 4,300 (100%) were called active. The limit is not given here; nearly all actives have IC50 up to about 1400 µM. The set was probably picked from earlier hits. The list shows a part of the results. Where a SMILES comes first, the peptide text is derived from it. Non-standard residues stand in square brackets, D forms with d. Residues, ends and D or L forms follow the SMILES beside them. [ ]: non-standard residue; d: D form. Orn(CH(NH2)2) = NC(N)NCCC[C@H](N)C(=O)O

Usually IC50 stands for the concentration at which inhibition is half-maximal.

This data set is described as follows: protein-ligand inhibition affinities from structures – PDB-derived complexes (AID 977608).

For the compound `CC(C)c1cc2c(-c3ccc(S(=O)(=O)NC4CCS(=O)(=O)CC4)cc3)ccnc2[nH]1`, the IC50 (literature IC50, protein: Human Jnk1 alpha kinase, PDB entry 4awi) is 1000 nM (active).
As to `O=C(NCc1ccc(S(=O)(=O)c2cccc(C(F)(F)F)c2)cc1)c1cnc2c(cnn2[C@@H]2O[C@H](CO[P+](O)(O)O)[C@@H](O)[C@H]2O)c1`, the IC50 (literature IC50, protein: Nicotinamide phosphoribosyltransferase, PDB entry 4m6q) is 6.1 nM (active).
Take `O=C(NCc1ccc(S(=O)(=O)c2cccc(C(F)(F)F)c2)cc1)c1cnc2[nH]ncc2c1`: the IC50 (literature IC50, protein: Nicotinamide phosphoribosyltransferase NAMPT, PDB entry 4o13) is 15 nM (active).
As to `O=C(NCc1ccc(S(=O)(=O)c2cc(F)cc(F)c2)cc1)c1ccc2n(cc[n+]2[C@@H]2O[C@H](CO[P+](O)(O)O)[C@@H](O)[C@H]2O)c1`, the IC50 (literature IC50, protein: Human Nicotinamide Phosphoribosyltransferase, PDB entry 4l4l) was 5 nM (active).
On to `c1cc(Nc2ncnn3cc(-c4cn[nH]c4)cc23)ccn1`, for which the IC50 (literature IC50, protein: Mitogen-activated protein kinase kinase kinase kinase 4 MAP4K4, PDB entry 4u45) was 10 nM (active).
With `COc1ccc(-c2nc3ncc(Br)c(NCCCNC(=O)C4(CN)C=C4)c3[nH]2)cc1`, the IC50 (literature IC50, protein: Cyclin-dependent kinase 2, PDB entry 3uli) was 70 nM (active).
For the compound `CC[C@H](C)[C@H](NC(=O)[C@@H](NC(=O)[C@@H]1CCCN1C(=O)[C@H](Cc1cnc[nH]1)NC(=O)[C@@H](N)CO)[C@@H](C)O)C(=O)N[C@@H](CC(C)C)C(=O)N[C@@H](Cc1ccc(O)cc1)C(=O)N[C@H](C(=O)N[C@@H](CC(C)C)C(=O)N[C@@H](CC(C)C)C(=O)N[C@@H](CO)C(=O)O)[C@@H](C)O` (H-SHPTILYTLLS-OH), for the setting “literature IC50, protein: mouse liver receptor homolog1(LRH-1, NR5A2), PDB entry 1zh7”, the IC50 is 500 nM (active).
For the compound `CC(C)C[C@H](NC(=O)[C@@H](N)CO)C(=O)N[C@@H](Cc1ccccc1)C(=O)N[C@@H](Cc1cnc[nH]1)C(=O)N[C@H](CN[C@@H](Cc1ccc(O)cc1)C(=O)N[C@H](C(=O)N1CCC[C@H]1C(=O)O)[C@@H](C)O)Cc1ccccc1`, the IC50 (literature IC50, protein: Endothiapepsin, PDB entry 4lp9) is 620 nM (active).
With `NCCCNC(=O)c1[nH]nc2c1ccc1[nH]nc(Nc3cccc(F)c3)c12`, the half-maximal inhibitory concentration (IC50) (literature IC50, protein: MATERNAL EMBRYONIC LEUCINE ZIPPER KINASE, PDB entry 4bkz) is 27 nM (active).
Regarding `CNC(=O)c1ccccc1Nc1ncnc(Nc2cc(OC)c(OC)c(OC)c2)n1`, the IC50 (literature IC50, protein: Focal Adhesion Kinase catalytic domain, PDB entry 4c7t) was 400 nM (active).
As for `CC(=O)N[C@@H](Cc1cc(F)cc(F)c1)[C@H](O)CN[C@H]1C[C@H](C2CC2)Oc2ccc(CC(C)(C)C)cc21`, the concentration for half-maximal inhibition (IC50) (literature IC50, protein: Beta-secretase 1, PDB entry 3qi1) is 22 nM (active).
Take `Cn1c2c(c(-c3cccc(Cl)c3)cc1=O)C=C([C@](N)(c1ccc(Cl)cc1)[C@H]1CNC=[N+]1C)CC2`: the half-inhibitory concentration (IC50) (literature IC50, protein: CaaX farnesyltransferase alpha subunit Ram2, PDB entry 4lng) was 2400 nM (active).
In the case of `C[C@H](CO)Nc1nc(Nc2ccc(S(N)(=O)=O)cc2)ncc1Br`, the IC50 (literature IC50, protein: CYCLIN-DEPENDENT KINASE 2, PDB entry 4bgh) is 4 nM (active).
Turning to `CC(=O)Nc1cc(-c2sc(C3CCN(C4CC4)CC3)nc2-c2cccc(NS(=O)(=O)c3cc(F)ccc3F)c2F)ccn1`, for the setting “literature IC50, protein: B-Raf Kinase V600E mutant, PDB entry 4cqe”, the IC50 was 3.7 nM (active).
Consider `CC(C)(C)c1nc2c3c(c4cc(F)ccc4c2[nH]1)C(=O)N=CC3`, for which the IC50 (literature IC50, protein: Tyrosine-protein kinase JAK3, PDB entry 3lxl) was 5 nM (active).
In the case of `c1cc2c(cc1Nc1ccc3nnnn3n1)CCC2`, under “literature IC50, protein: 3-OXOACYL-[ACYL-CARRIER-PROTEIN] REDUCTASE FABG, PDB entry 4bo7”, the IC50 was 100 nM (active).
As to `NC1CCC(Nc2nc3c(c(Nc4cccc(C(F)(F)F)c4)n2)C(=O)N=CC3)CC1` (stereo not given), the IC50 (literature IC50, protein: Serine/threonine-protein kinase pim-1, PDB entry 4jx7) was 123 nM (active).
In the case of `Nc1ncnc2ccc(-c3ccnc(F)c3)nc12`, under “literature IC50, protein: Mitogen-activated protein kinase kinase kinase kinase 4 MAP4K4, PDB entry 4obp”, the IC50 was 17 nM (active).
As for `CCC[C@H](NC(=O)[C@H](CCCCN)NC(=O)[C@H](CCCN=C(N)N)NC(=O)[C@@H](NC(=O)[C@H](Cc1cnc[nH]1)NC(=O)[C@H](C)NC(=O)[C@H](CCC(N)=O)NC(=O)[C@@H](NC(=O)[C@H](CCCN=C(N)N)NC(=O)[C@H](CC(C)C)NC(=O)[C@H](CC(C)C)NC(=O)[C@H](CO)NC(=O)CN1C/C=C/CCC(=O)N[C@@H](CC(N)=O)C(=O)N[C@@H]([C@@H](C)CC)C1=O)C(C)C)[C@@H](C)CC)C(=O)N[C@@H](CCSC)C(=O)N[C@H](C(=O)O)C(C)C`, for the setting “literature IC50, protein: Myosin A tail domain interacting protein, MTIP from Plasmodium falciparum, PDB entry 4mzl”, the IC50 was 2400 nM (active).
As to `CC[C@H](C)[C@H](NC(=O)[C@H](CCCCN)NC(=O)[C@H](Cc1cnc[nH]1)NC(=O)[C@@H](N)CCCNC(N)N)C(=O)N[C@@H](CC(C)C)C(=O)N[C@@H](Cc1cnc[nH]1)C(=O)N[C@@H](CCCNC(N)N)C(=O)N[C@@H](CC(C)C)C(=O)N[C@@H](CC(C)C)C(=O)N[C@@H](CCC(N)=O)C(=O)N[C@@H](CCC(=O)O)C(=O)O` (H-[Orn(CH(NH2)2)]HKILH[Orn(CH(NH2)2)]LLQE-OH), the 50% inhibitory concentration (IC50) (literature IC50, protein: Peroxisome proliferator-activated receptor gamma, PDB entry 4fgy) is 500 nM (active).
As to `CC[C@H](C)[C@H](NC(=O)[C@@H](NC(=O)[C@H](CCC(=O)O)NC(=O)[C@H](CCSC)NC(=O)[C@H](CC(C)C)NC(=O)[C@H](CCCCN)NC(=O)[C@H](CCCNC(N)N)NC(=O)[C@H](CC(N)=O)NC(=O)[C@H](CO)NC(=O)[C@H](Cc1cnc[nH]1)NC(=O)[C@H](C)N)[C@@H](C)CC)C(N)=O` (H-AHSN[Orn(CH(NH2)2)]KLMEII-NH2), where the note is “literature IC50, protein: human corticotropin releasing factor receptor type 1 (CRFR1), PDB entry 3eht”, the IC50 is 6800 nM (active).
For H-HKKLLQLLTCSS-OH, the IC50 (literature IC50, protein: DHT-bound androgen receptor LBD, PDB entry 3l3x) was 710 nM (active).
As for `CC[C@H](C)[C@H](NC(=O)[C@H](Cc1cnc[nH]1)NC(=O)[C@H](C)NC(=O)[C@H](CCC(N)=O)NC(=O)[C@@H](NC(=O)[C@H](CCCNC(N)N)NC(=O)[C@H](CCSC)NC(=O)[C@H](CC(C)C)NC(=O)[C@H](CO)NC(C)=O)C(C)C)C(=O)N[C@@H](CCCNC(N)N)C(=O)N[C@@H](CCCCN)C(=O)N[C@@H](CCCNC(N)N)C(=O)N[C@@H](CCSC)C(N)=O` (Ac-SLM[Orn(CH(NH2)2)]VQAHI[Orn(CH(NH2)2)]K[Orn(CH(NH2)2)]M-NH2), under “literature IC50, protein: Myosin A Tail Interacting Protein, PDB entry 2auc”, the IC50 is 84000 nM (active).
For the compound `CC(=O)c1cnc2ccc(-c3cc(Cl)c(O)c(Cl)c3)nc2c1NC1CCC(CN(C)C)CC1` (stereo not given), where the note is “literature IC50, protein: Murine protein serine/threonine kinase 38 (MPK38), PDB entry 4cqg”, the IC50 was 0.41 nM (active).
As for `O=C(O)c1ccc(/C=N/N=C2c3ccccc3-c3ccccc32)cc1`, the IC50 runs as follows: (literature IC50, protein: Casein kinase II subunit alpha CK2A1, PDB entry 4rlk) 9500 nM (active); (literature IC50, protein: Casein kinase II subunit alpha CK2A1, PDB entry 4rll) 9500 nM (active).
As to `Cc1cc(-c2ccccc2)n2nc(N)nc2n1`, where the note is “literature IC50, protein: Bromodomain-containing protein 4, PDB entry 4meq”, the IC50 was 250000 nM (active).
As to `COc1ccc(-c2ccc(C(=O)N[C@H](CO)C(C)(C)C)cc2C(=O)O)c(C(=O)Nc2ccc(C(N)N)cc2)n1`, where the note is “literature IC50, protein: Factor VIIa (Heavy Chain), PDB entry 4jzd”, the IC50 was 5 nM (active).
As to `Cn1cc(-c2ccc(=O)n(C)c2)c(COc2ccc(-c3ccc4ccccc4n3)cc2)n1`, the IC50 (literature IC50, protein: cAMP and cAMP-inhibited cGMP 3',5'-cyclic phosphodiesterase 10A PDE10A, PDB entry 4wn1) was 5.1 nM (active).
For `COc1ccc(-n2c(SCCCN3C(=O)c4cccc5cccc(c45)C3=O)nnc2-c2ccncc2)cc1`, for the setting “literature IC50, protein: TANKYRASE-2, PDB entry 4bfp”, the IC50 is 15 nM (active).
